These results are taken from PubChem BioAssay.

Assay [1] can be described thus: compounds binding Alexa647 anti-His antibody – biochemical, small-molecule microarray, 635 nm fluorescence, artefact control for SMM control protein annotation, primary screen (AID 1128).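 Note: score merges feature fluorescence with signal-to-noise for each printed compound spot.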 The following applies: higher = more signal.
Assay [2] deals with Human papillomavirus type 1a E7 protein (residues 1-88). The experiment in a line: HPV1a E7 small-molecule binders, primary screen, biochemical, small-molecule microarray, residues 1-88, 635 nm (AID 1129). Conditions: small-molecule microarray binding, fluorescence 635 nm; higher = more signal.
In assay [3] the target is Focal adhesion kinase 1 (Homo sapiens) (UniProt Q05397). Briefly: PTK2 protein binding on printed compound slides – biochemical, small-molecule microarray, 635/667 nm fluorescence, BSA, DTT, primary screen (AID 1130).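 Note: composite of spot emission at 667 nm and signal to noise over triplicate slides.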 Conditions: 635 nm fluorescence, higher = more signal.
Assay [4] concerns Fibrinogen (Alexa647-labelled). The experiment in a line: Alexa647-fibrinogen binding to printed small molecules – biochemical, small-molecule microarray, 635/667 nm fluorescence, artefact control for SMM control-protein annotation, profiling panel (AID 1131).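 Note: z-score merges 667 nm fluorescence with per-spot signal-to-noise over triplicate slides.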 The following applies: fibrinogen-A647 binding fluorescence, higher = more signal.
Assay [5] deals with Follistatin (Homo sapiens) (UniProt P19883). The experiment in a line: FST protein binding to printed compounds – biochemical, small-molecule microarray, 635/667 nm fluorescence, primary screen (AID 1132). The following applies: 635 nm fluorescence, higher = more signal.
The target of assay [6] is Fibroblast growth factor 2 (Homo sapiens) (UniProt P09038). Briefly: basic fibroblast growth factor binding to printed compounds – biochemical, small-molecule microarray, 635/667 nm fluorescence, primary screen (AID 1133). The following applies: FGF2, fluorescence 635/667, higher = more signal.
The nature of assay [7]: JC-1 mitochondrial potential readout, lung cancer cells – cell-based, A549, JC-1 fluorescence, basal, 24 h, 100 nL, profiling panel (AID 1138).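 Note: A549 lung adenocarcinoma cells under basal conditions with no added stimulus; test concentration not given here.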 The following applies: higher = more signal.
Another assay deals with Lefty1. Briefly: Lefty1 protein binding to printed compounds – biochemical, small-molecule microarray, 635/667 nm fluorescence, primary screen (AID 1139). The following applies: fluorescence 635/667, higher = more signal.
In assay [8] the test system is wheat germ agglutinin (Triticum aestivum), Alexa647-labelled. Briefly: Alexa647-WGA lectin binding to printed small molecules – biochemical, small-molecule microarray, 635/667 nm fluorescence, artefact control for SMM control-protein annotation, profiling panel (AID 1140).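 Note: score merges 667 nm feature emission with signal to noise over triplicate slides.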 The following applies: WGA-A647 binding, 635 nm fluorescence, higher = more signal.
The target of assay [9] is Luciferin 4-monooxygenase (Photinus pyralis) (UniProt P08659). The experiment in a line: inhibition of purified Photinus pyralis luciferase – biochemical, luminescence, purified enzyme, 2006 set, primary screen (AID 1141).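 Note: cell-free assay with purified firefly luciferase at 100 ng per well in PBS; test concentration not given here.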 The following applies: purified firefly luciferase, SteadyGlo luminescence, 30 min; higher = more signal, called active from +8 up or from −8 down.
In assay [10] the test system is Wnt5a (protein binding on small-molecule microarray). The experiment in a line: small molecules binding Wnt5a protein – biophysical, small-molecule microarray, 635/667 nm fluorescence, primary screen (AID 1142).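 Note: fluorescence read at 667 nm with signal to noise per printed feature.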 Conditions: 635 nm fluorescence, higher = more signal.
Assay [11] can be described thus: ATP-based viability of Huh7 replicon cells – cell-based, CellTiter-Glo luminescence, basal, 48 h, cytotoxicity control for HCV replication inhibitor project, primary screen (AID 1143).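 Note: Huh7 hepatoma cells carrying a hepatitis C replication reporter with no stimulus; test concentration not given here.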 The following applies: higher = more signal, called active from +8 up or from −8 down. (In antiviral work, replicon cells carry a viral genome segment that copies itself.)
The nature of assay [12]: Pseudomonas biofilm growth suppression – PAO1 strain, BacTiter-Glo luminescence, LB-PBS, primary screen (AID 1144). Conditions: P. aeruginosa PAO1 biofilm, 12 h, higher = more signal.
The nature of assay [13]: basal CRE-LacZ reporter activity in PC12 – cell-based, unstimulated, primary screen (AID 1145). Conditions: no forskolin, luminescence, 4.5 h, higher = more signal, called active from +8 up or from −8 down.
Assay [14] in a line: forskolin-driven CRE-LacZ activity in PC12 – cell-based, CRE-LacZ reporter, forskolin-stimulated, primary screen (AID 1146).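 Note: PC12 cells with 6xCRE LacZ reporter stimulated by forskolin 10 µM; beta-galactosidase reporter signal reflecting CREB driven transcription.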 The following applies: luminescence, 4.5 h, higher = more signal, called active from +8 up or from −8 down.
Assay [15] deals with Streptavidin (Streptomyces avidinii) (UniProt P22629). Briefly: compounds binding control protein streptavidin – biophysical, small-molecule microarray, 635/667 nm fluorescence, artefact control for SMM compound annotation, primary screen (AID 1147).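 Note: signal reflects streptavidin binding to arrayed compounds as a control protein.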 The following applies: higher = more signal.
Assay [16] in a line: probe aInhba binding on compound microarray – biochemical, small-molecule microarray, 635/667 nm fluorescence, primary screen (AID 1148).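 Note: score merges 667nm spot fluorescence with signal-to-noise for antibody binding to printed compounds.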 Conditions: higher = more signal.
In assay [17] the target is Torsin-1A (Homo sapiens) (UniProt O14656). The experiment in a line: TOR1A wild-type binding on microarray – cell lysate, small-molecule microarray, lysate, 635/667 nm, primary screen (AID 1149). The following applies: COS7 hTOR1A-WT lysate, 635 nm fluorescence, higher = more signal.
For assay [18] the target is unchanged. Briefly: torsin A mutant lysate binding on microarrays – cell lysate, small-molecule microarray, COS7 lysate, 635/667 nm fluorescence, primary screen (AID 1150).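 Note: score pools 667 nm emission and signal to noise measuring lysate protein binding.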 The following applies: COS7 hTOR1A mutant lysate, 635 nm fluorescence, higher = more signal.
The test system of assay [19] is Sonic hedgehog protein (Shh). The experiment in a line: Sonic hedgehog microarray binding compounds – biochemical, small-molecule microarray, 635/667 nm fluorescence, primary screen (AID 1151).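 Note: Shh protein binding to compounds spotted on small-molecule microarray slides; score combines spot fluorescence intensity with signal-to-noise across triplicate slides.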 Conditions: 635 nm fluorescence, higher = more signal.

Molecules are shown by their SMILES. The source made the active and inactive calls. Unless noted, the rule behind the calls is not given here.

Chain of Luciferin 4-monooxygenase (Photinus pyralis) (P08659 whole entry, looked up): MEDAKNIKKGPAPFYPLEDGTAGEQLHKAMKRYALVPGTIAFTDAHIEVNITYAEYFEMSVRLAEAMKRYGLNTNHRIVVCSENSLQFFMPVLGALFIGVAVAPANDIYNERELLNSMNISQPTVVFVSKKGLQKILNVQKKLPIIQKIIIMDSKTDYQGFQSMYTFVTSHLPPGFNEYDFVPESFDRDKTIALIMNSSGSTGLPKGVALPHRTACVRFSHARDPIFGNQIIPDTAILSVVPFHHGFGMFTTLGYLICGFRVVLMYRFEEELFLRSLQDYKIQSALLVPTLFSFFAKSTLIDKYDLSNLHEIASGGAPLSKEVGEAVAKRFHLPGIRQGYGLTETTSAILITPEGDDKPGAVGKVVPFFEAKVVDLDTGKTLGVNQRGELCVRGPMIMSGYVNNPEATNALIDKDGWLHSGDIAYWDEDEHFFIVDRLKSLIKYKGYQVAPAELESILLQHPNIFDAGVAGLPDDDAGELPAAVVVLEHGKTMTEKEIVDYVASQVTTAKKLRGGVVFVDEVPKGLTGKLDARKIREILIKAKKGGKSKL
Chain of Focal adhesion kinase 1 (Homo sapiens) (Q05397 whole entry, looked up): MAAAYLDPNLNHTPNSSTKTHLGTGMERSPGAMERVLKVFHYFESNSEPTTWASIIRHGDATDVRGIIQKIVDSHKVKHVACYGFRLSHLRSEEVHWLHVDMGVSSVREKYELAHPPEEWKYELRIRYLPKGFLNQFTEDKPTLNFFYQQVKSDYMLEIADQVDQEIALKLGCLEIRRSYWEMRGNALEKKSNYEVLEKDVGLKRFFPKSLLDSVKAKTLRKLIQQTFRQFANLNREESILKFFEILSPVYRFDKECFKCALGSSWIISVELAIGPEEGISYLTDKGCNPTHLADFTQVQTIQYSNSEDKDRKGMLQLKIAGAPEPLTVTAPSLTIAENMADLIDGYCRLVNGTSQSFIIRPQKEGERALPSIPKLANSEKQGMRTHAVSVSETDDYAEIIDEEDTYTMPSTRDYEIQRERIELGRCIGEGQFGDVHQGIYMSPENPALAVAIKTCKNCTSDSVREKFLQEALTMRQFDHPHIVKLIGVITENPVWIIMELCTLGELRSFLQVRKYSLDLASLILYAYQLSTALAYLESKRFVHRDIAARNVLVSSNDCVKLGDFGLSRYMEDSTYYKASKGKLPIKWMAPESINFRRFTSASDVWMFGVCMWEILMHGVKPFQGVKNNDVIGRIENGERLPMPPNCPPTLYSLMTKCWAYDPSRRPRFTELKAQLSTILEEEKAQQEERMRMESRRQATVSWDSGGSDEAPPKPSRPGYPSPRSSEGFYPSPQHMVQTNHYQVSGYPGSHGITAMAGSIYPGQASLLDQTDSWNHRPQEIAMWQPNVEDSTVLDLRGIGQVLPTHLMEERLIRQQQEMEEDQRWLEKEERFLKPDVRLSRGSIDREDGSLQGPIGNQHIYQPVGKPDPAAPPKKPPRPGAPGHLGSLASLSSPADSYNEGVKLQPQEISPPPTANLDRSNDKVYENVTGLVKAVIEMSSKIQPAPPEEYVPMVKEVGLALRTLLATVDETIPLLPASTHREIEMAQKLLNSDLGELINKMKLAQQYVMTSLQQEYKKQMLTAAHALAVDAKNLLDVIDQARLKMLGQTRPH
Chain of Torsin-1A (Homo sapiens) (O14656 whole entry, looked up): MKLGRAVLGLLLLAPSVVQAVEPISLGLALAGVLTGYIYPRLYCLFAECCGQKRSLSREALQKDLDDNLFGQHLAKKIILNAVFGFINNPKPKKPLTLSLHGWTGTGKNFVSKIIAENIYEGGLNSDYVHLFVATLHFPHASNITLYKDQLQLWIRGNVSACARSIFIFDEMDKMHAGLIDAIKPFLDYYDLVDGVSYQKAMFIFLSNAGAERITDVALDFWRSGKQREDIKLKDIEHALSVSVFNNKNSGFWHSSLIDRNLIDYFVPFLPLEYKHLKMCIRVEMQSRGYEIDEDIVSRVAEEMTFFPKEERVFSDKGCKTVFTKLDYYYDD
Chain of Fibroblast growth factor 2 (Homo sapiens) (P09038 whole entry, looked up): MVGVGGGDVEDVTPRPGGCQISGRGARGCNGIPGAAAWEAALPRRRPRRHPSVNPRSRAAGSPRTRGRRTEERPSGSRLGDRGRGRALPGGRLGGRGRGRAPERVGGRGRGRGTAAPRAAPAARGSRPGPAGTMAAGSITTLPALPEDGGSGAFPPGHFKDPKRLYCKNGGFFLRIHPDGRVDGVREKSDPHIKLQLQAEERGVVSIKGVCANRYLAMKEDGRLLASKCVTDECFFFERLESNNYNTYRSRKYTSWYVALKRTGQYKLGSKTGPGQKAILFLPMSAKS
Chain of Streptavidin (Streptomyces avidinii) (P22629 whole entry, looked up): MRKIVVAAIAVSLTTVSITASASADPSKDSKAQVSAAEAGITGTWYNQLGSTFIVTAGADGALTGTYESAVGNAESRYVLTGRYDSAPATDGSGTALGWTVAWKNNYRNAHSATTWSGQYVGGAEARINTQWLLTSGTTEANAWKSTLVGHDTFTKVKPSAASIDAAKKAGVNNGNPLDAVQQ
Chain of Follistatin (Homo sapiens) (P19883 whole entry, looked up): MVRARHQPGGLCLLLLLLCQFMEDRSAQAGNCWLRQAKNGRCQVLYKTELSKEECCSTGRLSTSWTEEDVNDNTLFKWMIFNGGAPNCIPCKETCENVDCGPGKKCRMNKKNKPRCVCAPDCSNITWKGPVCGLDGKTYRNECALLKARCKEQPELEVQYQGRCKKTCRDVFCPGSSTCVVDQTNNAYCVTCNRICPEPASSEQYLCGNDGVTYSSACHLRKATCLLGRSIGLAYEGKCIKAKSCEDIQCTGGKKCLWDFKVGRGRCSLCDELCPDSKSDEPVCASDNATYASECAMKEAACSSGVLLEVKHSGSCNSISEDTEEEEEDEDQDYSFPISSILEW

Regarding `C=C(CCCC)/C(=C/C[C@H](OC(C)=O)c1ccc(OCCO)cc1)c1cc(C(=O)OC)ccc1OC`, the composite z-score in [1] is 0.124; in assay [2] it was 1.04; in assay [3], 0.667; in assay [4], 0.046; in [5] it was 0.935; in [6], 0.103. Also, the composite z-score in the assay on Lefty1 was 0.929; in [8], 0.775; in assay [10], 0.613; in [15] it was 0.156; in assay [16] it was 0.0363; with Torsin-1A (Homo sapiens) [17] it was -0.453. For the same compound, the composite z-score is 0.886 with Torsin-1A (Homo sapiens) [18] and 0.803 in assay [19]. For the same compound, the z-score in [7] is 1.78; in assay [9], -1.69 (inactive); in [11], -1.03 (inactive); in assay [12], -0.8 (inactive); in assay [13], 8.05 (active); in assay [14], -0.499 (inactive).
For the compound `COC(=O)[C@@]1(Cc2ccc(F)cc2)[C@H]2c3cc(C(=O)N4CCCC4)n(C)c3C[C@H]2CN1C(=O)c1ccccc1`, the composite z-score is 2.46 in assay [1]; 1.23 in assay [2]; 0.746 in assay [3]; 0.422 in [4]; 0.253 in assay [5]; -0.325 in [6]. The composite z-score with Lefty1 is -0.983; in assay [8], 0.0993; in assay [10], 0.926; in assay [15], 1.18; in assay [16], 0.757; with Torsin-1A (Homo sapiens) [17] it was 0.492. Moreover, the figures for the composite z-score (with Torsin-1A (Homo sapiens) [18]; in assay [19]) were 1.34 and -0.928, respectively. Further, the z-score in assay [7] is 0.312; in assay [9] it was 0.745 (inactive); in assay [11], -1.4 (inactive); in assay [12], -0.666 (inactive); in assay [13] it was 0.58 (inactive); in [14], 0.736 (inactive).
For the compound `CN(C)CCCCCCNC(=O)[C@@H]1C[C@@H]2C(=O)N[C@@H](CCCCN)C(=O)N2[C@@H]1c1ccc(O)cc1`, the composite z-score came to 2.6 in assay [1]; 1.33 in [2]; 3.73 in assay [3]; 0.957 in assay [4]; 1.54 in [5]; 1.6 in [6]. Further, the composite z-score in the assay with Lefty1 is 1.66; in assay [8] it was 1.73; in [10], 1.95; in [15], 2.97; in assay [16], 1.93; with Torsin-1A (Homo sapiens) [17], 3.46. In addition, the values for the composite z-score (in the assay with Torsin-1A (Homo sapiens) [18]; in [19]) were 3.21 and 1.88, respectively. The z-score in assay [7] is -0.742; in [9], 0.307 (inactive); in [11], -1.9 (inactive); in assay [12] it was -1.3 (inactive); in assay [13], -1.08 (inactive); in [14] it was -0.643 (inactive).
On to `O=C(CS)NCCCCCCNC(=O)[C@@H]1C[C@@H]2C(=O)NCC(=O)N2[C@@H]1c1ccc(O)cc1`, for which the composite z-score in assay [1] is 2.52; in assay [2], -0.41; in assay [3], 0.0509; in assay [4] it was -0.975; in assay [5], 0.526; in assay [6], 1.18. The composite z-score is -0.628 in the assay with Lefty1; -0.498 in assay [8]; -0.101 in assay [10]; -0.635 in assay [15]; -0.293 in assay [16]; 0.397 with Torsin-1A (Homo sapiens) [17]. Moreover, the composite z-score with Torsin-1A (Homo sapiens) [18] is -0.814; in [19], 0.236. In addition, the z-score was 0.601 in assay [7]; -1.38 (inactive) in [9]; -0.534 (inactive) in assay [11]; -1.26 (inactive) in assay [12]; -0.537 (inactive) in assay [13]; -1.57 (inactive) in assay [14].
As for `CC(C)=CCCC(C)=CC(O)C1C=CC2C(=O)N(c3ccccc3)C(=O)C2N1Nc1ccccc1F` (stereo not given), the composite z-score was 1.55 in assay [1]; 1.03 in assay [2]; 0.789 in assay [3]; 0.988 in [4]; 0.462 in [5]; -0.617 in [6]. The composite z-score with Lefty1 is 0.278; in assay [8] it was 0.327; in [10], 0.151; in [15], 1.17; in assay [16], 0.0047; in the assay with Torsin-1A (Homo sapiens) [17], -0.216. Besides, the composite z-score was -0.0306 in the assay with Torsin-1A (Homo sapiens) [18] and 0.396 in assay [19]. Besides, the z-score in assay [7] is -0.4; in assay [9], 2 (inactive); in assay [11], -2.83 (inactive); in [12] it was -1.45 (inactive); in [13], -0.0228 (inactive); in [14] it was 0.358 (inactive).
